Screens from PubChem.
Rows were chosen to be rich in hits. Some 11% of all compounds tested hit in one or more screens of this group.
NIH3T3 tox: Cytotoxic Profiling in NIH 3T3 Cell Line of Diverse Libraries Using Quantitative High-Throughput Screening | NIH 3T3 viability, CellTiter-Glo ATP luminescence, 48-72 h | Potency, µM (series often up to 96.7 µM), for inactives: top-dose activity change, negative = cytotoxicity, hits mostly inhibitors | 94,000 compounds, 4.3% hits; also: nearly all actives have a fitted effect of over 55% in size
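First NIH 3T3 cells are plated at 400 cells/well; next compound is pinned in; then plates incubate 48 or 72 hr at 37 °C; finally CellTiter-Glo is added and luminescence read after 10 min.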
HEK293 tox: Cytotoxic Profiling in HEK 293 Cell Line of Diverse Libraries Using Quantitative High-Throughput Screening; HEK 293 viability, ATP luminescence (CellTiter-Glo), 48-72 h; Potency, µM (series often up to 115 µM), for inactives: at the highest dose activity change, negative = cytotoxicity, hits mostly inhibitors; 94,000 compounds, 6.6% hits; AID 1345083, 2018; also: nearly all actives have a fitted effect of over 60% in size
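HEK 293 cells at 250 cells/well were exposed to compounds by pintool transfer for 48 or 72 hr at 37 degree Celsius, 5% CO2. Viability was read as ATP-coupled luminescence with CellTiter-Glo after 10 min at room temperature.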
hNpr1 antagonist: Natriuretic polypeptide receptor (hNpr1) antagonism - Primary qHTS; Atrial natriuretic peptide receptor 1 (Homo sapiens), P16066; HEK293 hNpr1 GloSensor cGMP, ANP-stimulated luminescence; Potency, µM (doses to about 46.3 µM), for inactives: at the top dose activity change, negative = inhibition, actives largely listed as inhibitors; 76,000 compounds, 1.6% hits; calls by dose curve; also: nearly all actives have a fitted effect of over 60% in size
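HEK293 cells stably expressing human Npr1 and cGMP GloSensor pGS-40F, loaded 2 h with 2% GloSensor reagent, given compound 30 min at room temperature. Luminescence read before and 20 min after 0.1 nM hNppA.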
Luciferase inh: Firefly luciferase inhibition profiling of diverse chemical library using quantitative high-throughput screening. Luciferin 4-monooxygenase (Photinus pyralis), P08659. purified P. pyralis luciferase, luminescence, biochemical. Potency, µM (highest dose often 115 µM), usual class: inhibitors. 76,000 compounds, 2.5% hits. AID 1347043, 2019; also: nearly all actives have a fitted effect of over 65% in size
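FLuc 10nM, D-luciferin 10uM, ATP 10uM, Mg acetate 10mM, Tris acetate pH 7.5, Tween/BSA; cpd qHTS; enzyme added last; CCD luminescence.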
Starred values were filed as active, the others as inactive; i = inactive; ? = inconclusive; / = no result shown; [ ] = another dose, or the depositor's remark. Unless noted, calls follow the shape of the dose curve; as a rule, active = well fitted curve in the direction sought with a large enough effect; inconclusive = small, poorly fitted or top-dose-only effect, or another doubt; inactive = no such curve, though single readings can be large; an effect the other way counts as inactive or inconclusive. % is scaled to controls: 0 for no effect and ±100 for the full control effect; potency is read from the fitted curve at half-maximal effect.

SMILES	NIH3T3 tox	HEK293 tox	hNpr1 antagonist	Luciferase inh
Cc1ccc(-c2ccccc2CN)c(C)c1	100µM*	112µM*	/	/
CN1c2cc(C(=O)Nc3cccc(Br)c3)ccc2C(=O)N2CCCCC21 (stereo unspecified)	?	35µM*	0%	?
COc1ccccc1-c1[nH]nc2ncc(CNc3ccccn3)nc12	?	?	-8%[70.6 µM]	i
O=C1CCCN1CC1CCCN(Cc2cc(F)ccc2-n2cccn2)C1 (stereo unspecified)	-16%	-24%	7%	i
CCOc1ccc(NC(=O)CCC2CCCN(S(=O)(=O)c3cccc(F)c3)C2)cc1 (stereo unspecified)	-22%	35µM*	/	/
O=C1Nc2ccccc2O[C@H]2C[C@@H]1N(Cc1ccc(C(F)(F)F)cc1)C2	?	71µM*	?	i
O=C1c2c(nc(CNCc3cccc(Cl)c3)n2Cc2ccccc2)NCCN1Cc1ccccc1	?	?	?	i
CC(C)(C)OCC(O)CN1CCC(=O)N(CC2CC2)Cc2cc(F)ccc21 (stereo unspecified)	-28%	?	/	/
COc1ccc2cc(C3CN(Cc4nc(C(N)=O)no4)CCO3)ccc2c1 (stereo unspecified)	-27%	-3%	3%	i
O=C(NCC1CN(Cc2cccc(O)c2)CC12CN(c1ccccc1)C2)c1ccccc1 (stereo unspecified)	28µM*	?	-18%[70.6 µM]	i
COc1ccc(CCNC(=O)c2ccc3nnc(-c4cccnc4)n3c2)cc1	-6%	-8%	/	/
COc1ccc(-c2ncc3c(n2)OCCN(C)C3=O)cc1OC	?	i	2%[70.6 µM]	40µM*
COCCN1CCCC[C@]2(C[C@H](C(=O)O)[C@H](c3ccco3)N2C(=O)c2ccccc2)C1=O	?	2%	/	/
COc1ccc2ccc(OCc3nc(C(=O)NCc4cnc(C)cn4)co3)cc2c1	?	?	-22%	i
COC1CCCN(C(=O)c2cc(-c3ccc(F)cc3)cc3ncn(C)c23)C1 (stereo unspecified)	-26%[138 µM]	?	1%[70.6 µM]	25µM*
COc1ccc(F)cc1-c1ccc(CN2CCCCC2C(=O)N2CCN(c3ncccn3)CC2)cc1 (stereo unspecified)	?	45µM*	/	/
CCCNC(=O)N1CC(Oc2cccc(-c3nc(-c4ccccc4)no3)c2)C1	-23%	28µM*	-2%	i
Cc1ccc(-c2cc(C(=O)NCCc3ccc(F)cc3)c3cnn(C)c3n2)cc1	-27%	?	/	/
Cc1ccccc1Nc1cc2c(nc1-c1ccccc1)nc(C(=O)NCCN(C)C)n2C	32µM*	40µM*	2%[70.6 µM]	i
CC(=O)Nc1ccc(S(=O)(=O)N[C@@H]2C=C[C@@H](c3c(C)nn(-c4ccc(C(C)(C)C)cc4)c3C)C2)cc1	?	45µM*	-15%	45µM*
CNC(=O)c1cccnc1N1CCOC(c2ccc3cc(OC)ccc3c2)C1 (stereo unspecified)	-23%	?	-4%	?
Cc1cc(-c2cc3c(nc2-c2ccccc2)nc(C(=O)NC2CCN(C)CC2)n3C)ccn1	25µM*	?	6%[70.6 µM]	i
O=C(c1cc(F)ccc1F)N1CCCC2(C1)NC(=O)N(Cc1ccc(Cl)cc1)C2=O (stereo unspecified)	-23%	?	-16%	i
O=C(NCC1CCCO1)c1csc(N2CCN(c3ccc(Cl)cc3)CC2)n1 (stereo unspecified)	?	35µM*	?	i
COc1ccc(CN(Cc2ccc(OC)cc2)[C@@H]2CO[C@H](CNC(=O)CC(C)(C)C)[C@H]2O)cc1	?	71µM*	1%	i
SMILES	NIH3T3 tox	HEK293 tox	hNpr1 antagonist	Luciferase inh
Cc1ccc(C2=NC3(CCN(C(=O)c4ccc5c(c4)OCO5)CC3)ON2)cc1	-18%	?	-22%	35µM*
Cc1ccc(-c2cc3c(=O)n(CCNC(=O)c4cc(F)ccc4F)ccn3n2)cc1C	?	40µM*	-15%	?
O=C(Cc1ccccn1)NC1CCN(c2nc3ncccc3o2)C1 (stereo unspecified)	-13%[138 µM]	-13%[172 µM]	/	/
CCc1noc(-c2cn(C3CCN(C(=O)c4cccc(Cl)c4)C3)nn2)n1 (stereo unspecified)	?	?	-25%	i
O=C(NCc1cccc(Cl)c1)c1cnc2c(c1)N(C(=O)Cc1ccc(O)cc1)CCC2	?	?	-9%[70.6 µM]	i
CC(=O)c1cccc(NC(=O)CN2C(=O)NC3(CCC(C(C)(C)C)CC3)C2=O)c1 (stereo unspecified)	40µM*	?	0%	i
CN(Cc1cc(C[C@@H]2C[C@H](NC(=O)COc3ccccc3)C2(C)C)no1)c1ccccc1	?	?	?	i
COc1ccc(-c2nnc3n2CCN(C(=O)Nc2ccccc2)C3)cc1	-24%	-3%	2%	i
Cc1nnc(-c2cc(-c3cnn(C)c3)ccn2)n1-c1ccccc1	89µM*	?	3%[70.6 µM]	i
COc1ccc(-c2cnc([C@@H]3COCCN3Cc3ccc(C)cc3)[nH]2)cc1	?	?	-20%[70.6 µM]	i
CC(C)CCN1C(=O)N(CCCc2ccncc2)C(=O)C12CCN(CC1=CC[C@H]3C[C@@H]1C3(C)C)CC2	2%	8%	-9%	i
O=C(Cc1ccc2c(c1)OCO2)N1CCOCC2(CN(Cc3ccccc3)C2)C1	?	?	1%[70.6 µM]	i
CC1CCN(c2ccc(-c3cccc(N)c3)nn2)CC1	32µM*	32µM*	0.63µM*	0.1µM*
COc1ccc(C(=O)N2CCC[C@@H]2C(=O)N2CCC(N3CCOC3=O)CC2)cc1	-14%	1%	/	/
O=C(COc1ccccc1)N1CC(CNc2cccnc2)C2(C1)CN(c1ccccc1)C2 (stereo unspecified)	?	71µM*	-12%[70.6 µM]	i
Cc1nc(N2CCC(NC(=O)c3nn(C)c4ccccc34)CC2)cc(C(F)(F)F)n1	?	45µM*	?	i
COc1ccccc1-c1cc(C(=O)NCc2cccc(C(F)(F)F)c2)nn2cnnc12	?	40µM*	/	/
Cc1cccc(C(=O)N2CCC(N3C(=O)C4(CCCCC4)C3c3ccncc3)CC2)c1 (stereo unspecified)	0%	-3%	1%	i
COc1cccc(C(=O)NCCC2CCN(C(=O)Nc3cccc(F)c3)CC2)c1	?	-23%	0%	i
COCCN1Cc2[nH]nc(-c3ccc(OC)c(F)c3)c2CC1=O	79µM*	2%[172 µM]	3%[70.6 µM]	i
COc1ccc(-c2ccc(NC(=O)c3cccc(Cl)c3)cc2)nn1	-14%	-12%	/	/
Cc1cccc2nc(C(=O)N3CCn4nc(Cc5ccccc5)cc4C3)cn12	?	45µM*	?	i
